Test results taken from PMC4336329 (PLoS ONE, 2015).
In all, about 310,000 compounds went through this assay and about 14,000 (4.5%) showed an effect of 50% or more. Effects have a minus sign here. The entries come from a sample that favours strong results as a whole.

target: human ether-à-go-go-related gene (hERG) potassium channel (human, UniProt Q12809); experiment: primary screen, population patch clamp on CHO cells stably expressing hERG; higher = less effect of the substance
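Further: peak tail current of the secondary pulse compared with the same well before compound.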

Chain of human ether-à-go-go-related gene (hERG) potassium channel (Q12809 whole entry, looked up): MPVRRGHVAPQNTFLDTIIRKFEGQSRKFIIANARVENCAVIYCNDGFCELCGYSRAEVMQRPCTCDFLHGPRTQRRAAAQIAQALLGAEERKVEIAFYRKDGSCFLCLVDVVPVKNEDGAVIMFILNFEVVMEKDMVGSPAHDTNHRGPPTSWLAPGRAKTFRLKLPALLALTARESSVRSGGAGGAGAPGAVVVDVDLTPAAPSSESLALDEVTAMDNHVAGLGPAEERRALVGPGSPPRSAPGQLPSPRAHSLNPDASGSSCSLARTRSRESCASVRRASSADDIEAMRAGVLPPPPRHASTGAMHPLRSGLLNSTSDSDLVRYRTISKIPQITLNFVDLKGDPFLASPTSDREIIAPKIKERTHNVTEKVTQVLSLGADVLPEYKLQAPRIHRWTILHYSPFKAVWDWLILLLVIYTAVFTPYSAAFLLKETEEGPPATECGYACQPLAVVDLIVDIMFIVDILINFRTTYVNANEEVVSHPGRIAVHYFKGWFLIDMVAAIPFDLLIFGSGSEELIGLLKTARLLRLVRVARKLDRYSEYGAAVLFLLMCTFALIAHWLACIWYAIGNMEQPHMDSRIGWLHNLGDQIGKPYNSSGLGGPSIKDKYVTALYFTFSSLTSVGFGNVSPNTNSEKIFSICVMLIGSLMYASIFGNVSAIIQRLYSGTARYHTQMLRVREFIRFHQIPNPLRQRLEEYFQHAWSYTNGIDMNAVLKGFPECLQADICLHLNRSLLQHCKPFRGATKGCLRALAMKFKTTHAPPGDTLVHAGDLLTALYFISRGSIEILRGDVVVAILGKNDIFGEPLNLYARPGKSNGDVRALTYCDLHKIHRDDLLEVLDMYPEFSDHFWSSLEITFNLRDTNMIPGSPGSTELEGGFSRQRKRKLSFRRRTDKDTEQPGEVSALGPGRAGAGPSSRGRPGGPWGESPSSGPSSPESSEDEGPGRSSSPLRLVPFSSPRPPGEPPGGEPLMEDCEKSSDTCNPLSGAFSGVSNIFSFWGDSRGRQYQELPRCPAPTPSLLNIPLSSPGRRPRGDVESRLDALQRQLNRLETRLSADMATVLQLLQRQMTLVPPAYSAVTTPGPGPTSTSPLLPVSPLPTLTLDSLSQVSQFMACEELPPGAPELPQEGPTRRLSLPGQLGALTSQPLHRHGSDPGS

SMILES	hERG current change (%, negative = inhibition) at 10uM [%]
COc1ccc(C(=O)OCC(=O)Nc2c(C)n(C)n(-c3ccccc3)c2=O)cc1OC	16.5
O=C(CSc1ccc(-c2ccco2)nn1)Nc1cccc(F)c1	-55.2
CC(C)Cn1c(N)c(C(=O)COC(=O)c2cnc(Cl)c(Cl)c2)c(=O)n(C)c1=O	-71.1
O=C(COc1ccc([N+](=O)[O-])cc1)NCc1ccccc1	-38.9
Cc1ccc(N(CC(=O)NCc2ccccc2)C(=O)CCC(=O)Nc2ccccn2)cc1C	16.4
O=C(Nc1nccs1)C1CCCCN1S(=O)(=O)c1ccccc1 (stereo not drawn)	4.8
CC(=O)c1cccc(NC(=O)Nc2ccc(C(=O)N3CCOCC3)cc2)c1	-0.351
Nc1ccc(Cl)c[n+]1Cc1cccc2cccnc12.[Br-]	-46.1
COc1cc(NC(=O)c2ccccc2)ccc1NC(=O)c1cc2ccccc2o1	25.8
NS(=O)(=O)c1ccc(CCNC(=O)[C@@H]2CCCN2S(=O)(=O)c2ccccc2F)cc1	-2.88
O=C(NCCC1=CCCCC1)C1CCN(Cc2cnn(-c3ccccc3)c2-n2cccc2)CC1	-51.8
CC(=O)Nc1ccc(S(=O)(=O)N2CC(=O)NC(=O)C2)cc1	29.9
COc1cccc2c1OCC(CN1CCN(C3CCCCC3)C(CCO)C1)=C2 (stereo not drawn)	-17
Cc1cccc(C(=O)NC2CCN(C(=S)NCc3ccco3)CC2)c1	-46.7
CCCCCc1cc(=O)oc2c(C(CCN(CC)CC)c3ccc(OC)cc3)c(OC)cc(OC)c12 (stereo not drawn)	-55.2
CCCCC1C(C#N)=C(C)NC2=C1C(=O)CC(C)(C)C2 (stereo not drawn)	-9.68
CC(=O)Nc1ccc(NS(=O)(=O)c2ccc3c(c2)oc(=O)n3C)cc1	20.2
O=C(Nc1cccc(Cl)c1)c1cnn2cccnc12	7.19
COCCOC(=O)c1c(C)n(C)c2ccc(OC(=O)c3ccco3)cc12	-2.37

SMILES	hERG current change (%, negative = inhibition) at 10uM [%]
CC(=O)c1cccc(CN(C)CC2CCCN(CCc3ccccc3C)C2)c1 (stereo not drawn)	-28.8
COc1ccc(C2=Nn3c([n+](C)c4ccccc43)SC2)cc1.[Br-]	-44.2
Fc1ccc(-n2c(Cc3ccccc3)nnc2SCc2nc(-c3ccc(Cl)cc3)no2)cc1	-1.6
Cc1cc(C(=O)N2CCC(C)CC2)on1	1.18
CCOC(=O)C1(Cc2ccccc2Cl)CCN(Cc2csc(C(C)=O)c2)CC1	-12.3
Cc1ccc2occ(CN3CCN(Cc4ccccc4)CC3)c(=O)c2c1	-45.9
Cc1oc(-c2ccc(Cl)cc2)nc1CS(=O)CC(=O)NCCCN1CCN(Cc2ccccc2)CC1 (stereo not drawn)	-62.1
COc1ccc(CN2CCN(CCc3ccccc3)C(CCO)C2)cc1Cn1cncn1 (stereo not drawn)	-35.8
O=C(c1ccc(Cl)c(S(=O)(=O)N2CCCCC2)c1)N1CCN(c2ccccc2)CC1	-26.5
CSc1nsc(SCC(=O)Nc2ccc(OC(C)=O)cc2)n1	4.1
Cc1nc2c(C)cccn2c1/C(O)=C1\C(=O)C(=O)N(CCN(C)C)C1c1ccncc1 (stereo not drawn)	4.49
O=S(=O)(NC1CCCCC1N1CCCCC1)c1ccc(Cl)cc1 (stereo not drawn)	-5.16
O=S(=O)(NCc1cccnc1)c1ccc(Cl)c(Cl)c1	-10.9
O=C(CCCCCn1c(=S)[nH]c2ccc(N3CCOCC3)cc2c1=O)NC1CCN(Cc2ccccc2)CC1	-9.35
COc1ccc(OCc2nc3c4cc(OC)c(OC)cc4nc(=S)n3[nH]2)cc1	11.7
COc1ccc(-c2occ(C(=O)O)c2C(=O)O)cc1	-3.07
O=C(COc1ccccc1)N1CCN(Cc2c[nH]c3ccccc23)CC1	-47.4
CC(=O)Nc1ccc(C(=O)COC(=O)CCc2ccccc2)c(F)c1	-2.03
COc1cccc(N(CC(=O)NCc2ccccc2)C(=O)CCC(=O)Nc2nccs2)c1	10.8

SMILES	hERG current change (%, negative = inhibition) at 10uM [%]
CC(C)N(Cc1ccccc1)CC(O)COc1ccc(S(=O)(=O)N2CCOCC2)cc1Cl (stereo not drawn)	-32.3
CCOC(=O)C1CCCN(C(=O)c2ccc(Cl)c(S(=O)(=O)N3CCCCCC3)c2)C1 (stereo not drawn)	-70.7
O=C(Nc1ccccc1N1CCN(c2ccccc2)CC1)c1ccccc1F	8.96
O=C(c1cc(-c2ccc(Cl)s2)nc2ccccc12)N1CCCC1	4.92
COCCCNC(=O)Cc1c(C)c2c(cc(C)c3c(C(C)(C)C)coc32)oc1=O	-32.3
O=[N+]([O-])c1ccccc1Oc1ccc(S(=O)(=O)N2CCOCC2)cc1	-63.8
Cc1cccc2c1N(C)C(=O)C2=O	17.1
COc1ccc2c(c1)CC/C(=C\c1ccc(C)o1)C2=O	8.29
CC1(C(=O)O)COC(c2ccc(Cl)cc2)OC1 (stereo not drawn)	-25.3
COc1ccc2c(c1)C=C(CN1CCN(C3CCCC3)C(CCO)C1)CO2 (stereo not drawn)	-68.2
O=[N+]([O-])c1ccc(OCC(O)CN(C2CCCCC2)C2CCCCC2)cc1 (stereo not drawn)	-75.8
CC(Sc1nc2ccccc2c(=O)n1CC1CCCO1)C(=O)NC(C)c1ccccc1 (stereo not drawn)	-5.01
O=C(COc1ccccc1)NCC(=O)Nc1ccncc1	1.26
CCOc1cc(Cl)c(S(=O)(=O)NCCCn2ccnc2)cc1Cl	-48.9
CNc1cncc(C(=O)O)c1	7.43
COc1ccc(NC(=O)CSc2ccc3nnc(-c4ccccn4)n3n2)cc1OC	-18.1
Cc1ccccc1NC(=O)CN1C(=O)N/C(=C\c2ccc(N3CCOCC3)c(F)c2)C1=O	10.8
Cc1ccc(SCc2nc3ccccc3n2CC(=O)Nc2ccc(Cl)cc2)cc1	-8.31
Cl.OCCN(CCO)CC(O)CN(c1ccccc1)c1ccccc1 (stereo not drawn)	-14.6
